# Compounds without any hit were thinned out: in the full panel of roughly 79,000, 15% have a hit. Values without a mark were called inactive. The source made the active and inactive calls. No stated cut-off is given here; in the data, active means growth inhibition above about 70%; inactive means the rest.
# Columns and labels:
# [1] = NCI Yeast Anticancer Drug Screen. Data for the rad50 strain (AID 155);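 further: 0% = growth of vehicle-only cultures of the same strain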; conditions: S. cerevisiae rad50 strain growth inhibition, stronger effect = higher value
# Summary of the method: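 A DNA repair-deficient yeast mutant serves as the test organism; compound-induced growth inhibition is calculated against vehicle-treated cells.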
# [2] = NCI Yeast Anticancer Drug Screen. Data for the mec2-1 strain (AID 157); conditions: S. cerevisiae mec2-1 strain, stronger effect = higher value
# Summary of the method: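 Growth inhibition is read against vehicle-treated controls after compound exposure of the mec2-1 yeast strain, which is defective in DNA damage repair or cell cycle control.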
# [3] = NCI Yeast Anticancer Drug Screen. Data for the sgs1 mgt1 strain (AID 161);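 further: 0% = growth of cultures given vehicle only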; conditions: S. cerevisiae sgs1 mgt1 strain, stronger effect = higher value
# Summary of the method: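 This yeast growth screen uses a strain with defined DNA-repair lesions; compound-treated growth is compared with vehicle-treated growth.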
# [4] = NCI Yeast Anticancer Drug Screen. Data for the cln2 rad14 strain (AID 165);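 further: 0% = growth equal to vehicle treated cultures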; conditions: S. cerevisiae cln2 rad14 strain, stronger effect = higher value
# Summary of the method: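 Growth inhibition, relative to vehicle-treated controls, is the read-out. The test organism is a yeast strain with defined genetic alterations, cln2 rad14.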
# [5] = NCI Yeast Anticancer Drug Screen. Data for the bub3 strain (AID 167); conditions: S. cerevisiae bub3 mutant strain, stronger effect = higher value
# Summary of the method: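 Inhibition values come from growth of compound-treated mutant yeast normalised to vehicle-treated controls.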
# [6] = NCI Yeast Anticancer Drug Screen. Data for the mlh1 rad18 strain (AID 175); conditions: S. cerevisiae mlh1 rad18 strain growth inhibition, stronger effect = higher value
# Summary of the method: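 Cells of a genetically altered yeast strain, deficient in DNA damage repair, were treated with compound. Their growth was then compared with that of vehicle-treated cultures to give inhibition.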
# [7] = at 5.0 µM (retest, dose inferred, filed as 0.5)
# [8] = at 50.0 µM (retest, dose inferred, filed as 5.0)
SMILES,"growth inhibition [1, 7]","growth inhibition [1, 8]",growth inhibition ([1]; at 50.0 µM),"growth inhibition [2, 7] [%]","growth inhibition [2, 8]",growth inhibition ([2]; at 50.0 µM),"growth inhibition [3, 7]","growth inhibition [3, 8]",growth inhibition ([3]; at 50.0 µM),"growth inhibition [4, 7]","growth inhibition [4, 8]",growth inhibition ([4]; at 50.0 µM),"growth inhibition [5, 7]","growth inhibition [5, 8]",growth inhibition ([5]; at 50.0 µM),"growth inhibition [6, 7]","growth inhibition [6, 8]",growth inhibition ([6]; at 50.0 µM)
N=C(N)c1ccc(/C=C/c2ccc(C(=N)N)cc2)cc1,69%,80% (active),85.8% (active),59,91% (active),81% (active),57%,87% (active),74% (active),75% (active),84% (active),67.6%,82% (active),94% (active),87.5% (active),90% (active),95% (active),90.2% (active)
CCc1cc2c(c3[nH]ccc13)[C@@H](C)C[C@H]2C,-3%,99% (active),73% (active),3,99% (active),84.2% (active),0%,99% (active),84.8% (active),-3%,98% (active),84.3% (active),9%,98% (active),91.5% (active),2%,99% (active),88.5% (active)
CC(CCC(=O)O)[C@H]1CCC2[C@H]3C(CC[C@@]21C)[C@@]1(C)CCC(O)C[C@H]1C[C@@H]3O (stereo not given in full),-11%,46%,75.1% (active),-13,56%,73.2% (active),-10%,60%,79.3% (active),2%,73% (active),73% (active),-13%,86% (active),56.1%,-26%,76% (active),71.6% (active)
CCOc1ccc(C(OC)OC)cc1[N+](=O)[O-],3%,-7%,-12.1%,-1,3%,-6.9%,-11%,-7%,-25.1%,-4%,0%,87.5% (active),0%,1%,-0.8%,-1%,-7%,10%
Cc1cc(O)n(Cc2ccccc2)c(=O)c1,-151%,34%,48.5%,-51,-36%,9.75%,-67%,33%,34.6%,-60%,-45%,-4.75%,-70%,4%,47.9%,-123%,7%,67.1%
O=S1(=O)C(Br)=Cc2ccccc21,16%,99% (active),99.3% (active),-6,99% (active),99.3% (active),25%,99% (active),98.7% (active),17%,99% (active),97.7% (active),13%,99% (active),99.4% (active),23%,99% (active),98.7% (active)
O=C1C(c2ccccc2)=[N+]([O-])c2cc([N+](=O)[O-])c(/C(Cl)=C/c3ccccc3)cc21,4%,8%,54.8%,5,33%,94.5% (active),6%,16%,71.5% (active),11%,9%,39.2%,7%,7%,97.9% (active),3%,3%,96.2% (active)
Oc1c(Br)cc(Br)c2cccnc12,93% (active),97% (active),98.7% (active),35,97% (active),98.9% (active),88% (active),97% (active),98.5% (active),82% (active),97% (active),97.3% (active),28%,88% (active),98.3% (active),96% (active),96% (active),98.4% (active)
Cc1c(O)/c(=C\O)c2nc3c(=O)ccc(C(=O)NCCN(C)C)c3[nH]c2c1=O,29%,97% (active),57.5%,14,70% (active),98.2% (active),33%,97% (active),56%,-10%,94% (active),98.2% (active),19%,96% (active),98.3% (active),34%,96% (active),45.1%
C\C=C/C=C/C=C/C(=O)O,5%,13%,66.5%,2,-4%,60.1%,2%,7%,42.3%,-2%,3%,40.6%,4%,0%,95% (active),1%,8%,45%
